# According to the supplement of paper PMC9844399:
# Where a name gives a salt, the structure may show the parent alone.
# System: HeLa
# Assay: nuclear count per well, robust Z-score vs DMSO; higher = more cells (less toxicity)
# Conditions: 10 µM; 6 h
# 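Also: Hoechst-stained nuclei counted by automated confocal imaging of four fields per well in 384-well plates, with the robust Z-score based on the per-plate DMSO median and robust SD.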
row,SMILES,nuclear count per well
1,CN(Cc1ccc(C(C)(C)C)cc1)Cc1cccc2ccccc12,0.943
2,C[C@H]1[C@H](NC(=O)/C(=N\OC(C)(C)C(=O)O)c2csc(N)n2)C(=O)N1S(=O)(=O)O [Aztreonam],0.104
3,CN(C)CCC(c1ccc(Cl)cc1)c1ccccn1 (stereo not given) [Chlorpheniramine Maleate],0.425
4,Oc1ccc(C2CNCCc3c2cc(O)c(O)c3Cl)cc1 (stereo not given) [Fenoldopam Mesylate],-1.24
5,CNC(=O)c1cc(Oc2ccc(NC(=O)Nc3ccc(Cl)c(C(F)(F)F)c3)cc2)ccn1 [Sorafenib Tosylate],1.02
6,CC(=O)Nc1nnc(S(N)(=O)=O)s1 [Acetazolamide],-0.436
7,Cc1[nH]c(=O)c(C#N)cc1-c1ccncc1 [Milrinone],-0.183
8,CN1CCC(=C2c3ccccc3C=Cc3ccccc32)CC1 [Cyproheptadine hydrochloride sesquihydrate],1.34
9,Cc1ccc(O)c([C@H](CCN(C(C)C)C(C)C)c2ccccc2)c1 [Tolterodine L-tartrate],-0.249
10,CNC(C)C1CCC(N)C(OC2C(N)CC(N)C(OC3OCC(C)(O)C(NC)C3O)C2O)O1 (stereo not given) [Gentamicin],0.347
11,CN/C(=N\CCSCc1nc[nH]c1C)NC#N [Cimetidine],0.352
12,CC(C)[C@@H](O)CC[C@@H](C)[C@H]1CC[C@H]2[C@@H]3CC=C4C[C@@H](O)CC[C@]4(C)[C@H]3CC[C@]12C [24(S)-hydroxycholesterol],-0.395
13,Cc1nnc(C(C)C)n1C1C[C@H]2CC[C@@H](C1)N2CC[C@H](NC(=O)C1CCC(F)(F)CC1)c1ccccc1 (stereo in doubt) [Maraviroc],0.433
14,COCCc1ccc(OCC(O)CNC(C)C)cc1 (stereo not given) [Metoprolol Tartrate],0.277
15,C=CC(N)CCC(=O)O (stereo not given) [Vigabatrin],0.0325
16,CCN(CC)CCCC(C)Nc1c2ccc(Cl)cc2nc2ccc(OC)cc12 (stereo not given),-2.72
17,CNC(C)C1CCC(N)C(OC2C(N)CC(N)C(OC3OCC(C)(O)C(NC)C3O)C2O)O1 (stereo not given) [Gentamycin Sulfate],-0.303
18,Oc1cc(O)cc(/C=C/c2ccc(O)c(O)c2)c1 [Piceatannol],-0.0133
19,CNS(=O)(=O)CCc1ccc2[nH]cc(C3CCN(C)CC3)c2c1,-0.5
20,CC1=C(/C=C/C(C)=C/C=C/C(C)=C/C(=O)O)C(C)(C)CCC1 [All trans retinoic acid],-0.749

row,SMILES,nuclear count per well
1,CC(=O)NC(C)(C)C(=O)N1CCC[C@H]1C(=O)NC(C)(C)C(=O)N[C@@H](C)C(=O)NC(C)(C)C(=O)N[C@@H](C)C(=O)N[C@@H](CCC(N)=O)C(=O)NC(C)(C)C(=O)N[C@H](C(=O)NC(C)(C)C(=O)NCC(=O)N[C@@H](CC(C)C)C(=O)NC(C)(C)C(=O)N1CCC[C@H]1C(=O)N[C@H](C(=O)NC(C)(C)C(=O)NC(C)(C)C(=O)N[C@@H](CCC(=O)O)C(=O)N[C@@H](CCC(N)=O)C(=O)N[C@H](CO)Cc1ccccc1)C(C)C)C(C)C [Alamethicin],0.383
2,COc1ccc([C@H]2Sc3ccccc3N(CCN(C)C)C(=O)[C@H]2OC(C)=O)cc1,0.209
3,CO[C@H]1/C=C/O[C@@]2(C)Oc3c(C)c(O)c4c(O)c(c5c(nc6cc(C)ccn65)c4c3C2=O)NC(=O)/C(C)=C\C=C\[C@H](C)[C@H](O)[C@@H](C)[C@@H](O)[C@@H](C)[C@H](OC(C)=O)[C@@H]1C [Rifaximin],0.22
4,CNCCCC1c2ccccc2C=Cc2ccccc21,-0.0976
5,CCCCC[C@H](O)/C=C/C1=C(C/C=C\CCCC(=O)O)C(=O)CC1 [Prostaglandin B2],1.37
6,CC(=O)Nc1c(I)c(NC(C)=O)c(I)c(C(=O)O)c1I [Diatrizoate Meglumine],-0.849
7,C[C@@H]1C[C@H]2[C@@H]3CCC4=CC(=O)C=C[C@]4(C)[C@@]3(F)[C@@H](O)C[C@]2(C)[C@H]1C(=O)CO [Desoximetasone],0.966
8,O=C(/C=C/c1ccc(/C=C/C(=O)Nc2ccc(C3=NCCN3)cc2)cc1)Nc1ccc(C2=NCCN2)cc1 [GW4869 hydrate],0.457
9,O=C(CCCCCCC(=O)Nc1ccccc1)NO [Vorinostat],-0.818
10,CCN(CC)C(=O)N1CCN(C)CC1 [Diethylcarbamazine citrate],0.644
11,Cc1oncc1C(=O)Nc1ccc(C(F)(F)F)cc1 [Leflunomide],0.618
12,COc1cc2ncc(-c3ccccc3)nc2cc1OC,-1.09
13,COc1ccc2[nH]c([S+]([O-])Cc3ncc(C)c(OC)c3C)nc2c1 (stereo not given) [Omeprazole],-0.664
14,CCOC(=O)C1=C[C@]2(CC)CCCN3CCc4c(n1c1ccccc41)[C@@H]32 [Vinpocetine],-0.435
15,NS(=O)(=O)c1cc(C(=O)O)c(NCc2ccco2)cc1Cl [Furosemide],-0.612
16,OC[C@@H](O)[C@@H](O)[C@H](O)[C@@H](O)CO [Sorbitol],0.342
17,CC1COc2c(N3CCN(C)CC3)c(F)cc3c(=O)c(C(=O)O)cn1c23 (stereo not given) [Ofloxacin],-0.567
18,C=C(C)[C@@H]1CC[C@]2(C(=O)O)CC[C@]3(C)[C@H](CC[C@@H]4[C@@]5(C)CC[C@H](O)C(C)(C)[C@@H]5CC[C@]43C)[C@@H]12 [Betulinic acid],-0.148
19,Clc1ccc(COC(Cn2ccnc2)c2ccc(Cl)cc2Cl)c(Cl)c1 (stereo not given) [Miconazole],-0.276
20,OC[C@H]1O[C@H](O[C@H]2O[C@H](CO)[C@@H](O)[C@H](O)[C@H]2O)[C@H](O)[C@@H](O)[C@@H]1O [Trehalose],0.203
